AC50 and outcome data for 14 molecules are collected here from PubChem BioAssay (EPA / NIEHS).

Results filed as inconclusive are left out. The source made the active and inactive calls. Rule for the calls, unless noted: active = hit-call score of the fitted dose curve at least 0.9, where 1 is the maximum; inconclusive = response in the unintended direction; inactive = score below 0.9.

In assay [1] the target is PGR (gene 5241) (UniProt P06401). As to the kind of experiment: TOX21_PR_BLA_Followup_Antagonist_ratio: Tox21 HEK293 Progesterone Receptor (PR) Antagonism Beta-lactamase Follow-Up Assay, Ratio (AID 2283934). In short, it runs like this: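 Readout is the blue/green (ch2/ch1) substrate cleavage ratio after 2 hours at room temperature, following 16 hr co-treatment of PR-bla HEK293T cells with compound and 1nM promegestone. Multiplexed CellTiter-Glo viability flags cytotoxicity; DMSO baseline.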

Assay [2] in a line: TOX21_PR_BLA_Followup_Agonist_viability: Viability Assessment in the Tox21 HEK293 Progesterone Receptor (PR) Agonism Beta-lactamase Follow-Up Assay (AID 2283935).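 Note: signal loss means lower viability so actives are cytotoxic.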 In short, it runs like this:
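Run multiplexed with the beta-lactamase FRET read, this endpoint measures ATP by CellTiter-Glo luminescence (30 min, room temperature). PR-UAS-bla HEK293T cells received compound 6 hr after plating and were then incubated 16 hr at 37C in 2% stripped serum.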

Assay [3] in a line: TOX21_PR_BLA_Followup_Antagonist_viability: Viability Assessment in the Tox21 HEK293 Progesterone Receptor (PR) Antagonism Beta-lactamase Follow-Up Assay (AID 2283936).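 Note: cells exposed to compound with R5020 agonist for 16 h; hits lower the luminescence signal meaning cytotoxicity.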 The procedure:
TOX21_PR_BLA_Followup is a secondary assay for specificity for the TOX21_PR_BLA_Agonist assay. To differentiate true PR agonists from cytotoxic substances, this follow up assay is multiplexed with a cell viability assay. The compounds were also tested for auto fluorescence that may interfere with the biological target readout resulting in potential false positives and/or negatives. To identify the compounds that stimulate PR signaling, a PR-UAS-bla GripTite cell line i.e. PR-UAS-bla HEK293T (Invitrogen, Carlsbad, CA, USA) containing a beta-lactamase reporter gene under the control of an UAS response element was used to screen Tox21 10K compound library. The cytotoxicity of the Tox21 compound library against the PR-bla cell line was tested in parallel by measuring the cell viability using CellTiter-Glo assay in the same wells. TOX21_PR_BLA_Followup_Antagonist_viability is a component of the TOX21_PR_BLA_Followup_Antagonist assay. This component measures cell viability using the CellTiter-Glo Luciferase-coupled ATP quantitation.TOX21_PR_BLA_Followup_Antagonist_viability used a type of viability reporter where loss-of-signal activity can be used to understand changes in the cell viability. Furthermore, this assay endpoint can be referred to as a secondary readout, because this assay has produced multiple assay endpoints where this one serves a viability function. To generalize the intended target to other relatable targets, this assay endpoint is annotated to the cell cycle intended target family, where the subfamily is cytotoxicity.
Assay Protocol: PR-UAS-bla HEK293T cells were dispensed at 3,000 cells/4 uL of assay medium containing 2% charcoal stripped FBS per well into black wall/clear-bottom 1536-well plates using a Multidrop Combi (ThermoFisher Scientific, Waltham, MA) dispenser. After the assay plates were incubated at a 37C and 5% CO2 for 4 hr, 23 nL of compounds dissolved in DMSO, positive controls or DMSO only was transferred to the assay plate by a Pintool station (Kalypsys, San Diego, CA), followed by addition of 1 uL of R5020 in assay medium using a Flying Reagent Dispenser (FRD, Aurora Discovery, San Diego, CA). The plates were incubated at 37C and 5% CO2 for 16 hr. Then 1 uL of LiveBLAzer B/G FRET substrate was added using a Flying Reagent Dispenser, the plates were incubated at room temperature for 2 hours, and fluorescence intensity was measured by an Envision plate reader (PerkinElmer, Shelton, CT). For cell viability readout that measures cytotoxicity, 4 uL/well of CellTiter-Glo reagent was added into the assay plates using a FRD. After 30 min incubation at room temperature, the luminescence intensity in the plates was measured using a ViewLux (PerkinElmer) plate reader.

Assay [4] addresses PGR (gene 5241) (UniProt P06401). As to the kind of experiment: TOX21_PR_LUC_Followup_Antagonist: Tox21 HEK293 Progesterone Receptor (PR) Antagonism Luciferase Follow-Up Assay (AID 2283938).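 Note: curve fitted upward as signal gain over DMSO baseline despite antagonist label.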 Summed up: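 HEK293-PR-A-luc cells were precultured 5 days in medium with 10% charcoal-stripped FBS, seeded 3,000/well, then exposed to compounds in DMSO for 16 h at 37C. Luciferase was read by ONE-Glo luminescence after 30 min at room temperature.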

The target in assay [5] is Thyroid hormone receptor alpha (Rattus norvegicus) + Thyroid hormone receptor beta (Rattus norvegicus) (UniProt P18113+P63059). As to the kind of experiment: TOX21_TR_LUC_GH3_Agonist_Followup: Tox21 GH3 Thyroid Hormone Receptor Agonism Luciferase Follow-Up Assay (AID 2283939). Summed up: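 Agonist-mode confirmatory run: 15 concentrations (5 nM to 92 uM final) on GH3 rat pituitary cells, 24 h at 37C/5% CO2, T3 as positive control. Luminescence read with ONE-Glo after 30 min.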

Assay [6] can be described thus: CEETOX_H295R_PROG_noMTC: CeeTox H295R High-throughput Steroidogenesis Assay for Progesterone (PROG), maximum tolerated concentration (MTC) filtered results only (AID 2283920; active = hit-call score of the fitted dose curve at least 0.9, where 1 is the maximum; inactive = score below 0.9). The conditions noted are these: actives raise or lower the signal. Summed up: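 Progesterone synthesis in the human adrenal line H295R is measured by HPLC-MS/MS after 48 h chemical exposure following 48 h forskolin (10 uM) stimulation. Activity in either direction is fitted relative to DMSO.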

Assay [7] is described as follows: CEETOX_H295R_ESTRADIOL_noMTC: CeeTox H295R High-throughput Steroidogenesis Assay for Estradiol, maximum tolerated concentration (MTC) filtered results only (AID 2283919; active = hit-call score of the fitted dose curve at least 0.9, where 1 is the maximum; inactive = score below 0.9). The conditions noted are these: actives raise or lower the signal. The procedure: (§1) CEETOX_H295R is a cell-based, multiplexed-readout assay that uses H295R, a human adrenal gland cell line, with measurements taken at 48 hours after chemical dosing in a 96-well plate.CEETOX_H295R_ESTRADIOL_noMTC is one of 12 assay component(s) measured or calculated from the CEETOX_H295R assay (11 hormones and 1 viability assay). It is designed to make measurements of hormone induction, a form of inducible reporter, as detected with absorbance signals by HPLC-MS-MS technology. The concentrations for these components have not been pre-filtered for the maximum tolerated concentration (MTC) based on the MTT assay (_noMTC).Data from the assay component CEETOX_H295R_ESTRADIOL_noMTC was analyzed into 1 assay endpoint. This assay endpoint, CEETOX_H295R_ESTRADIOL_noMTC, was analyzed with bidirectional fitting relative to DMSO as the negative control and baseline of activity. […]
(§2) Cell culture and media preparation procedures were conducted in accordance with OECD Test No. 456 guidelines, with minor modifications. […] For steroid quantification, media samples were shipped to OpAns, LLC (Durham, NC) on dry ice, and samples were thawed to room temperature prior to liquid-liquid extraction. […] Steroid hormones were separated by HPLC, eluted using a reverse phase C18 gradient with electrospray positive ionization, followed by quantification by tandem mass spectrometry (MS/MS). […]

Assay [8] is described as follows: CEETOX_H295R_ESTRONE_noMTC: CeeTox H295R High-throughput Steroidogenesis Assay for Estrone, maximum tolerated concentration (MTC) filtered results only (AID 2283921; active = hit-call score of the fitted dose curve at least 0.9, where 1 is the maximum; inactive = score below 0.9). The conditions noted are these: actives raise or lower the signal. Here is the method:
as §1, with “plate.CEETOX_H295R_ESTRONE_noMTC” for “plate.CEETOX_H295R_ESTRADIOL_noMTC”, “CEETOX_H295R_ESTRONE_noMTC” for “CEETOX_H295R_ESTRADIOL_noMTC”, “CEETOX_H295R_ESTRONE_noMTC,” for “CEETOX_H295R_ESTRADIOL_noMTC,”
as §2

In assay [9] the target is PGR (gene 5241) (UniProt P06401). Briefly: TOX21_PR_BLA_Followup_Agonist_ratio: Tox21 HEK293 Progesterone Receptor (PR) Agonism Beta-lactamase Follow-Up Assay, Ratio (AID 2283933). In short, it runs like this: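 Beta-lactamase reporter readout: ratio of cleaved (ch2) to uncleaved (ch1) substrate after 2 h room-temperature loading, following 16 h compound exposure at 37C. Cells were PR-UAS-bla HEK293T in 2% charcoal-stripped FBS medium. Viability was multiplexed by CellTiter-Glo.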

Assay [10] shares this target. As to the kind of experiment: TOX21_PR_LUC_Followup_Agonist: Tox21 HEK293 Progesterone Receptor (PR) Agonism Luciferase Follow-Up Assay (AID 2283937; active = hit-call score of the fitted dose curve at least 0.9, where 1 is the maximum; inactive = score below 0.9). Summed up:
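Agonism scored as luciferase induction over DMSO, read by ONE-Glo after 30 min at RT. Compounds were incubated 16 h at 37C on HEK293-PR-A-luc cells (3,000/well, pre-plated 5 h) previously grown 5 days in charcoal-stripped serum.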

Chain of Thyroid hormone receptor alpha (Rattus norvegicus) + Thyroid hormone receptor beta (Rattus norvegicus) (P63059 whole entry, looked up): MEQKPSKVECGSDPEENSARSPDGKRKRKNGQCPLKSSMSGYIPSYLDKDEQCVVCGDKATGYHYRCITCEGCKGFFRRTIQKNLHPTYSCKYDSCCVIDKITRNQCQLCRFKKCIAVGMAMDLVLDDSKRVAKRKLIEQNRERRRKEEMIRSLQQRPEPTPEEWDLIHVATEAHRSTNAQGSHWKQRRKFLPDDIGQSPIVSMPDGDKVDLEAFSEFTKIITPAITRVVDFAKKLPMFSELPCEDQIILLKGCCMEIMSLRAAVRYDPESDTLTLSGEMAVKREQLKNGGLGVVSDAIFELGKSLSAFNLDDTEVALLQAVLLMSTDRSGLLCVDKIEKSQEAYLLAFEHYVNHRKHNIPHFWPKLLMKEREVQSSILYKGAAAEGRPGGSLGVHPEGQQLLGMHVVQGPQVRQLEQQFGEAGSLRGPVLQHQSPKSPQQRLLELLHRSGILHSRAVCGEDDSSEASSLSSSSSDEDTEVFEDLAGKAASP
Chain of Thyroid hormone receptor alpha (Rattus norvegicus) + Thyroid hormone receptor beta (Rattus norvegicus) (P18113 whole entry, looked up): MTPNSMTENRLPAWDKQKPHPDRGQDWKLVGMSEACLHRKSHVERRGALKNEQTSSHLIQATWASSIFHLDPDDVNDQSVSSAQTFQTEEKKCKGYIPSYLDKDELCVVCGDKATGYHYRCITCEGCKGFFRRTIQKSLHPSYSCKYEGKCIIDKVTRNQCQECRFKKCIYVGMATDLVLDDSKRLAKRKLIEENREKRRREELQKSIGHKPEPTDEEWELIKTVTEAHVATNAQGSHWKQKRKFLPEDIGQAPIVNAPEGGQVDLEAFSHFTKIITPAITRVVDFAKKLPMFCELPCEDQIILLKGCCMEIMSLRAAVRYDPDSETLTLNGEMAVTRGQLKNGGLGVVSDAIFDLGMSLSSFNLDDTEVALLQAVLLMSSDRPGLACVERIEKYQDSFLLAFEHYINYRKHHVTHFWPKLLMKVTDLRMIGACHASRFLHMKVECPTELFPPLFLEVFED
Chain of PGR (gene 5241) (P06401 whole entry, looked up): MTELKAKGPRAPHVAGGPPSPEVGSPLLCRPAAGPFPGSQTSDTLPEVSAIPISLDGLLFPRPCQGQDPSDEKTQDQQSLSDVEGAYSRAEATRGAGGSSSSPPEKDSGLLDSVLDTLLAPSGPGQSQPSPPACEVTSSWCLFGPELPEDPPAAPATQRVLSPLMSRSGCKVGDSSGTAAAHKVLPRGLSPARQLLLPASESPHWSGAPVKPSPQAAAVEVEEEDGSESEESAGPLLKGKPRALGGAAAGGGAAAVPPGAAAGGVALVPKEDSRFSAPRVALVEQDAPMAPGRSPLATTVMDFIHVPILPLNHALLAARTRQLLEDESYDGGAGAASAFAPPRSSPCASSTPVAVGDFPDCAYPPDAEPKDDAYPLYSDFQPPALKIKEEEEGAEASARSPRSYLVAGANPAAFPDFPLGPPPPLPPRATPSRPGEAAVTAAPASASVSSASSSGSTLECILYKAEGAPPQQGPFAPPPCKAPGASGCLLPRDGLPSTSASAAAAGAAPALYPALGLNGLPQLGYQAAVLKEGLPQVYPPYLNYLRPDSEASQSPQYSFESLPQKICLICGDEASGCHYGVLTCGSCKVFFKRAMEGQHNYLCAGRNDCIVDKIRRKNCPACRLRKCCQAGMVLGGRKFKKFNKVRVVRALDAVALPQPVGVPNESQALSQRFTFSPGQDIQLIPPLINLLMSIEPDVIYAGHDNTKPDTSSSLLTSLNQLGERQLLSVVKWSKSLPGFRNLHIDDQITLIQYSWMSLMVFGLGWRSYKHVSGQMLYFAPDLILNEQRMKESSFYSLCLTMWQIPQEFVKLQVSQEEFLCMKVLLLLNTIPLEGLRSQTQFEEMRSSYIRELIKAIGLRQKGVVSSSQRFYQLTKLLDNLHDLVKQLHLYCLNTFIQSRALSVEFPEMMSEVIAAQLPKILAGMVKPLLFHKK

As for `CCOC(=O)C(C#N)=C(c1ccccc1)c1ccccc1`, the AC50 in the assay with PGR (gene 5241) [1] was 15.2 µM (active); with PGR (gene 5241) [4], 23 µM (active). Besides, the outcome in assay [2] and in assay [3] was inactive.

Take `Clc1ccc(C(c2ccccc2Cl)C(Cl)Cl)cc1` (stereo unspecified): the AC50 with PGR (gene 5241) [1] was 11 µM (active); with PGR (gene 5241) [4] it was 13.1 µM (active). For the same molecule, the molecule was classed as inactive in assay [2] and in assay [3].

As for `C[C@H](CCC(=O)NCC(=O)O)[C@H]1CC[C@H]2[C@@H]3[C@H](O)C[C@@H]4C[C@H](O)CC[C@]4(C)[C@H]3C[C@H](O)[C@]12C`, the outcome in [5] was inactive.

`O=Cc1ccccc1S(=O)(=O)O`: in assay [5], the result was inactive.

As for `C=C1CC[C@H](O)C/C1=C/C=C1\CCC[C@]2(C)[C@@H]([C@H](C)/C=C/[C@H](C)C(C)C)CC[C@@H]12`, the outcome (with PGR (gene 5241) [1]; in assay [3]; in the assay with PGR (gene 5241) [4]) was inactive.

In the case of `OCCCCC(O)CO` (stereo unspecified), the result in assay [5] was inactive.

For the molecule `Cc1cc(C)nc(NS(=O)(=O)c2ccc(N)cc2)n1`, the result in assay [5] was inactive.

With `N#Cc1ccc(CC(=O)c2cccc(C(F)(F)F)c2)cc1`, the results for the half-maximal activity concentration (AC50) in the assay with PGR (gene 5241) [1] and with PGR (gene 5241) [4] were 46.1 µM (active) and 32 µM (active), respectively. Also, the call in [2] and in assay [3] was inactive.

`COc1ccc(OC)c(N=Nc2c(O)ccc3ccccc23)c1`: the outcome in assay [6] was inactive.

Turning to `O=C(Nc1ccc2c(O)c(N=Nc3ccc(N=Nc4ccc(S(=O)(=O)O)cc4)cc3)c(S(=O)(=O)O)cc2c1)c1ccccc1`, the call in assay [7], in assay [6] and in assay [8] was inactive.

Take `O=C(Nc1ccc2c(c1)Cc1ccccc1-2)C(F)(F)F`: the result (in the assay with PGR (gene 5241) [9]; in [2]; in assay [3]; with PGR (gene 5241) [10]) was inactive. Moreover, the figures for the concentration at half-maximal activity (AC50) with PGR (gene 5241) [1] and with PGR (gene 5241) [4] were 19.6 µM (active) and 62.9 µM (active), respectively.

For `C=C[Si]1(C)O[Si](C)(C=C)O[Si](C)(C=C)O[Si](C)(C=C)O1` (stereo unspecified), the call in [6] was inactive.

On to `O=c1c(O)c(-c2ccc(O)cc2)oc2cc(O)cc(O)c12`, for which, in the assay with PGR (gene 5241) [1], the half-maximal activity concentration (AC50) was 43.7 µM (active). For the same molecule, the molecule was classed as inactive in [2].

Turning to `CCCOC(=O)c1c(Cl)c(Cl)c(Cl)c(Cl)c1C(=O)OCCC`, the values for the half-maximal activity concentration (AC50) with PGR (gene 5241) [1] and with PGR (gene 5241) [4] were 9.87 µM (active) and 21.2 µM (active), respectively. Further, the molecule was classed as inactive in [2] and in assay [3].
